According to article PMC7819943, “Rice protein-binding microarrays: a tool to detect cis-acting elements near promoter regions in rice”:
Over roughly 68,000 sequences, “fluorescence intensity (a.u.)” has its median near 9,100; the highest 2% begin near 16,000. Shown is part of a subset that was picked to be rich in the highest values.

biological target: OsWRKY34 (Oryza sativa, UniProt Q0JBA9 1-250); assay: protein-binding microarray (RPBM); PBS, 2% BSA, 51.3 ng/ul salmon testes DNA, 50 uM zinc acetate, 200 nM TF, 25 C, 1 h; high values mean tight binding; conditions: protein: recombinant; tags: N-terminal polyhistidine and DsRed monomer fusion (pET32a); label: CyDye5-dUTP incorporated in the synthesized complementary strand; 3' TTTTT single-stranded linker to array surface; dsDNA, one strand shown
Sequence (Q0JBA9 entry or part of it): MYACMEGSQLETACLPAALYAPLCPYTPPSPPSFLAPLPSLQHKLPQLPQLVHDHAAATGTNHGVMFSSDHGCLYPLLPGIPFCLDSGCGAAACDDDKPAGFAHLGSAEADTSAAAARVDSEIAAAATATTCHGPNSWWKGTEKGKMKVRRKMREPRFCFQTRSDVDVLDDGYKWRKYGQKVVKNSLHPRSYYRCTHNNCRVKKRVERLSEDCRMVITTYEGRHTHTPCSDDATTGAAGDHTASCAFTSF
In short: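 Binding signal is defined as the fluorescence intensity of each feature in arbitrary units, read on an Axon 4000B scanner. Transcription factors with N-terminal polyhistidine and DsRed fusions came from E. coli BL21-CodonPlus and were purified on Ni–NTA. They were incubated at 200 nM for 1 h at 25 °C on a custom Agilent array that had been made double-stranded with Cy5-dUTP, with 50 µM zinc acetate present, and the array was washed.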

Sequence | binding signal
TTCTACTTCTACACCTCGCAATGAAAAAAACAAATTTGACCGGAGTCACCTAGTGCAG | 8060 fluorescence intensity (a.u.)
TTTGTGTCACTTTTAAACATGTTCACGTCATTATTTTAGTCGGAGTCACCTAGTGCAG | 9290 fluorescence intensity (a.u.)
TTGGATTGGGCTGCGGACCTGCGGTGGAGGGATTCAGGGTCGGAGTCACCTAGTGCAG | 8240 fluorescence intensity (a.u.)
GCGCTCCCGTCGTTGTCTCCGCTGCTTTGTTTCTCGTCGCCGGAGTCACCTAGTGCAG | 11600 fluorescence intensity (a.u.)
AACCCGTTCACACACATTGTCAGGGACCAGCTCATTACTTCGGAGTCACCTAGTGCAG | 10400 fluorescence intensity (a.u.)
GTGTGTGGGTGGTGGTATATTTTTTTTCTTTCTCTTGGTTCGGAGTCACCTAGTGCAG | 12800 fluorescence intensity (a.u.)
TCCATTGACACCGGCACACGCACACGCACACCCGCACCGCCGGAGTCACCTAGTGCAG | 8960 fluorescence intensity (a.u.)
TAACATTGATTGTTATGTCACTTGTCTGTGGATCAACTCTCGGAGTCACCTAGTGCAG | 9060 fluorescence intensity (a.u.)
ATAGGTGCCGGTTCTATTTTGGTATAGGGGTCGGTTGTTTCGGAGTCACCTAGTGCAG | 11700 fluorescence intensity (a.u.)
GTGCTCGATGCTCGATGCCCTCCTTTTCCGCCATCTTTTTCGGAGTCACCTAGTGCAG | 10200 fluorescence intensity (a.u.)
GGCCTCACTATCGTCGACTCCTCCACTCCGGGGACTGCCGCGGAGTCACCTAGTGCAG | 10000 fluorescence intensity (a.u.)
GGACATTTGGAACTGATTACTCCTACTACTCTAGTGAAAACGGAGTCACCTAGTGCAG | 8400 fluorescence intensity (a.u.)
GGGGCGCCGGGAAGGAGGGCGCTGTGTGGGAGGGAGGGAGCGGAGTCACCTAGTGCAG | 17100 fluorescence intensity (a.u.)
GTGGGCTGGGCTTCTTCTTCGTCGTCTCATACCAATCGTGCGGAGTCACCTAGTGCAG | 17100 fluorescence intensity (a.u.)
TGATCTTTTGTTTCCTGCTTGGTATAGTATAAGCTCTCATCGGAGTCACCTAGTGCAG | 8800 fluorescence intensity (a.u.)
ATATCTGTTTTTACGGTTCGAGGACGTTTTTATATCCGATCGGAGTCACCTAGTGCAG | 8940 fluorescence intensity (a.u.)
TGGGCTTGGTGGAGGTGGCGGGTTTGGAGGCGGAGGTGGCCGGAGTCACCTAGTGCAG | 14400 fluorescence intensity (a.u.)
TTTGTTGGTTGGTTTGACCCTTCCTAATCCTACCTTTGGTCGGAGTCACCTAGTGCAG | 8160 fluorescence intensity (a.u.)
ACTGTATATCGATGGCCCACTCGGCCCGACCCGTCCCGGCCGGAGTCACCTAGTGCAG | 10600 fluorescence intensity (a.u.)
GATTTGGGGATTTGGGGTTTGATTTAGGATGTGCATGCCACGGAGTCACCTAGTGCAG | 21400 fluorescence intensity (a.u.)
TATATATATATATATATATATATTCACAAATTATTTTTCACGGAGTCACCTAGTGCAG | 23500 fluorescence intensity (a.u.)

Sequence | binding signal
GTTCTGGTTGGGATCGATTTCTTCTTCCCCTTTGTTGCTTCGGAGTCACCTAGTGCAG | 9700 fluorescence intensity (a.u.)
TCTCCTCCCTCGTTTCTCCTGACACGCTCTCATCCTACAACGGAGTCACCTAGTGCAG | 8660 fluorescence intensity (a.u.)
CGCATCTCGTTTTCTCTTTATTTGTTTCTTCTTTCGCTTTCGGAGTCACCTAGTGCAG | 13800 fluorescence intensity (a.u.)
CTCCCTTGCCGTCCCAGTTTCCCTGTATTCTGCATGCCGTCGGAGTCACCTAGTGCAG | 9850 fluorescence intensity (a.u.)
CCATGCTCGCGGCGTTTACTTTCCTCACTATTTTTTAGATCGGAGTCACCTAGTGCAG | 9410 fluorescence intensity (a.u.)
CTCTGTTTCTAAATATTTGACACCATTGACTTTTTAGCATCGGAGTCACCTAGTGCAG | 10900 fluorescence intensity (a.u.)
GTCTAGTATAAATCAACGCCACACCACTTGCCTAGTCATCCGGAGTCACCTAGTGCAG | 8070 fluorescence intensity (a.u.)
GCAAAAGCCAAACTGAATTCCCGACGCGTGCGCGCGCGCACGGAGTCACCTAGTGCAG | 8180 fluorescence intensity (a.u.)
GGATTGCCGGTTTTTGGTGTCCTTTTCGCATCAGCTTTAGCGGAGTCACCTAGTGCAG | 9120 fluorescence intensity (a.u.)
CAGACTTTTCAGCTTCGGTTTCCCTTGTTTCTGATCTTTCCGGAGTCACCTAGTGCAG | 8440 fluorescence intensity (a.u.)
CACGTACGCCGCCGTGTCTCATCACGAGCTCGATCGTTTCCGGAGTCACCTAGTGCAG | 8240 fluorescence intensity (a.u.)
GTTGGGTGGGTTTCCCGTCTCCTTCCGATTGCTGAGTAGCCGGAGTCACCTAGTGCAG | 19100 fluorescence intensity (a.u.)
TACATGTGGGTCCCATGGGTTTTATTATCTTTTTCGGATCCGGAGTCACCTAGTGCAG | 9360 fluorescence intensity (a.u.)
GTGTGTGCTGTGGTGGAGAGGAGAAAGGGAGGAAGAAGAGCGGAGTCACCTAGTGCAG | 8140 fluorescence intensity (a.u.)
CAATCCATCAAACATGCAGTCAAGGTGTATTATTCAGTATCGGAGTCACCTAGTGCAG | 9880 fluorescence intensity (a.u.)
TTTCTGAGAGGCATAGTTCATGTTTCCCCATATATACTTCCGGAGTCACCTAGTGCAG | 8830 fluorescence intensity (a.u.)
TTCATCCCCTAACCCTTTCTTTGTTCATCTTGTTCTTCCTCGGAGTCACCTAGTGCAG | 9970 fluorescence intensity (a.u.)
AGGATTCAATTTGGACTTTGGTGGAGGGGAGGGGCTGCTGCGGAGTCACCTAGTGCAG | 22100 fluorescence intensity (a.u.)
GGTTGTGTTCTTGTTGGCGAGGAGGAGAGAGGGGTGGGGTCGGAGTCACCTAGTGCAG | 14700 fluorescence intensity (a.u.)
GATCGTGGAATTAATTCCACCTTAGTTGTTATGGGCGGGTCGGAGTCACCTAGTGCAG | 11400 fluorescence intensity (a.u.)
GGGGAAATTTTCACGAGGGAGAGGGAGGGGAGGGATATTTCGGAGTCACCTAGTGCAG | 23200 fluorescence intensity (a.u.)

Sequence | binding signal
TCCGTTCCATCGTAATCCTTCTCCGATCCGAATTTGCTTCCGGAGTCACCTAGTGCAG | 9120 fluorescence intensity (a.u.)
TCTATTTTATTTGGGTGGGGATAGTTTTAGTGGGAATTTGCGGAGTCACCTAGTGCAG | 24200 fluorescence intensity (a.u.)
TTGTTCTTCTTTTTTGGTCTGGTTTTTTTTGTGGTTTCTTCGGAGTCACCTAGTGCAG | 16700 fluorescence intensity (a.u.)
CGGCGCGGCGGAAGGAGGAGGGGTGGTGGATTCGTAGGGGCGGAGTCACCTAGTGCAG | 14600 fluorescence intensity (a.u.)
CGCCTCGCGGCAGGCAGCCGAGCTGTCTCCAACCGTGCCGCGGAGTCACCTAGTGCAG | 37300 fluorescence intensity (a.u.)
GTGGAGCTATACCTTCTACTCTCAGCAATTGTCCTTTAGACGGAGTCACCTAGTGCAG | 9460 fluorescence intensity (a.u.)
ATTTATTAGTTTGATCCCTCTTTTATCACCATGTATTGCCCGGAGTCACCTAGTGCAG | 8570 fluorescence intensity (a.u.)
TTTCATCAATTGCCTCTTGTATCAGCTACTATGCAATATACGGAGTCACCTAGTGCAG | 8850 fluorescence intensity (a.u.)
TGTCCTTATCATCTTTGATCAAGTTTTTCTCTTTTCCTATCGGAGTCACCTAGTGCAG | 9480 fluorescence intensity (a.u.)
AAACATGTGCTAAAAAGTCAACGGTGTCAAACATTTTGAACGGAGTCACCTAGTGCAG | 10400 fluorescence intensity (a.u.)
GACTTTTTAACACATGTTTGACCGTTCGTCTTATTCAAAACGGAGTCACCTAGTGCAG | 10900 fluorescence intensity (a.u.)
ATCAACCAGTAATCAATTGACCAAGCGGTTCTTGCGCCTACGGAGTCACCTAGTGCAG | 9780 fluorescence intensity (a.u.)
GCGCTGTCAGTGTGTGGGTGGTAGTATATTTTTTTCTTTTCGGAGTCACCTAGTGCAG | 12500 fluorescence intensity (a.u.)
TAGAATTACATCTGATATACCGGTCTTACGCTCTTAGATTCGGAGTCACCTAGTGCAG | 8860 fluorescence intensity (a.u.)
TGTTTCTATCTCGTATCTTCTCTTCCAAGCATGTATTTCCCGGAGTCACCTAGTGCAG | 8650 fluorescence intensity (a.u.)
TCATCCGCACCAACACCATTAGTTATATTACCCACACATCCGGAGTCACCTAGTGCAG | 8520 fluorescence intensity (a.u.)
TAGGTGTGGTGTGTGGAGAAGCGGTGGACCGACCGACGACCGGAGTCACCTAGTGCAG | 8450 fluorescence intensity (a.u.)
GTGGAGTGCGGTGGACGGAGCGGCGGGGCGGGGCGGTCAGCGGAGTCACCTAGTGCAG | 16700 fluorescence intensity (a.u.)
TGATGTGTGGGTGGTGGTGGTGGTGTGCCTTGTGTAGGTACGGAGTCACCTAGTGCAG | 20800 fluorescence intensity (a.u.)
